Rows were chosen to be rich in hits. Some 3.4% of all compounds tested hit in one or more screens of this group.
SMARCA2 act = SMARCA2 (BRM) function activators, primary screen, cell-based, luminescence, high throughput. MG213 cells, MMTV-luciferase reporter, dexamethasone, overnight. activation, % at 9.1 µM. 370,000 compounds, 1% hits; in the data active = activation above about 7.8%;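 note: 0% = vehicle wells and 100% = reference activator wells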
COUP-TFII inh = NR2F2 transcriptional activity inhibitors, primary screen, cell-based, luciferase reporter, HEK293T, luminescence. AID 686940, 2013. 370,000 compounds, 0.7% hits. inhibition, % at 8.6 µM. HEK293T NGFI-A luciferase reporter;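 active = inhibition above a per-plate cutoff, mean inhibition of test wells between control levels plus 3 SD, cut at about 38% in these data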;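 note: cells cotransfected with COUP-TFII expression vector driving the NGFI-A reporter; 0% = median of COUP-TF2 test wells and 100% = reporter-only cells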
Target sequence (P24468 whole entry, looked up): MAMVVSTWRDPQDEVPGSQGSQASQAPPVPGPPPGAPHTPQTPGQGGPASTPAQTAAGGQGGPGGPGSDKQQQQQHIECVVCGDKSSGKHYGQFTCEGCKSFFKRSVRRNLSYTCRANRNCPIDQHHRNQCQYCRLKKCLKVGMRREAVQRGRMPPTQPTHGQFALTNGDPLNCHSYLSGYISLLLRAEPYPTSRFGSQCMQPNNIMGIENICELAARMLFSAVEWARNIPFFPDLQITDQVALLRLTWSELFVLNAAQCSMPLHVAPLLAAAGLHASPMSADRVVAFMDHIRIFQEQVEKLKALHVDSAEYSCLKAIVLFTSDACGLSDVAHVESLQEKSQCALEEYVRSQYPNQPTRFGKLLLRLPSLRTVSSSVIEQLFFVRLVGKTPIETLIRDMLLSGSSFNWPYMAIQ
GalR3 antagonist = GalR3 antagonists in HEK293 cells, primary screen, cell-based, fluorescence readout. 360,000 compounds, 0.44% hits. Galanin receptor type 3 (Homo sapiens), O60755. inhibition, % at 3 µM. AID 651719, 2012. HEK293 GalR3-CNG cAMP membrane potential fluorescence; galR3 body fused to GalR1 C-terminus;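 active = inhibition above the screen-wide average plus 3 SD, cut at about 13% in these data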;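 note: forskolin and galanin both at EC90 stimulate the cells; cAMP rise reported by CNG channel membrane potential dye signal; 0% = forskolin plus galanin with DMSO and 100% = forskolin alone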
Target sequence (O60755 1-299 limits assumed): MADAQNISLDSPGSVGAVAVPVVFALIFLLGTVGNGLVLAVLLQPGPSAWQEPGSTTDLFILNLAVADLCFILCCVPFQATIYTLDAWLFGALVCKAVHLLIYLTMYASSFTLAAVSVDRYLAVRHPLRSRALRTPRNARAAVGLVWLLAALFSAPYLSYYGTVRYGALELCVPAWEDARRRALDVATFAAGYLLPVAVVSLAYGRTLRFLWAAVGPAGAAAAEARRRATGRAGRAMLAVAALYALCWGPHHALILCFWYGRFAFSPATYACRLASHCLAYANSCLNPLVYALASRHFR
H9c2 protect = cardioprotection against H2O2-induced cell death, primary screen, uHTS, H9c2 cells, ATPLite luminescence; H9c2 cardiomyocytes, H2O2 injury protection, 2 h; protection from H2O2 cell death, % at 20 µM; 360,000 compounds, 0.63% hits; AID 588492, 2011;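 active = compounds giving at least 50% protection of heart cells from peroxide-induced death in the single-dose screen, raw or plate-pattern-corrected value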;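 note: 0% = DMSO wells with peroxide and 100% = DMSO wells without peroxide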
Gli-Sufu block = Gli-Sufu pathway antagonists, primary screen, luciferase luminescence, Sufu-KO-LIGHT cells, uHTS. inhibition, % at 5 µM. 340,000 compounds, 0.74% hits. Sufu-KO-LIGHT fibroblasts, Gli luciferase reporter luminescence;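 active = inhibition above about 55%, limit read from the data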;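 note: 0% = DMSO-treated cells and 100% = wells with medium but no cells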
FXN GAA850 act = FXN promoter activators, primary screen, cell-based, luciferase luminescence, HEK293 lucGAA850 | 360,000 compounds, 0.56% hits | activation, % at 6 µM | HEK293 lucGAA850 FXN promoter luciferase reporter, 24 h; percent of 10 µM SAHA response | AID 540364, 2011;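 active = activation above the average of all compounds screened plus 3 SD, cutoff fixed separately per campaign, cut at about 7.5% in these data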;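 note: 0% = DMSO wells and 100% = 10 µM SAHA wells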
Gal4-VP16 ctr = Gal4-VP16 luciferase reporter inhibitors, counter-screen for COUP-TFII antagonist project, cell-based, luminescence, HEK293. shares compounds with COUP-TFII inh. inhibition, % at 8.5 µM. 2,500 compounds, 25% hits. AID 687007, 2013; in the data active = inhibition above about 13%
NR2F2 inh conf = NR2F2 transcriptional activity inhibitors, confirmation, cell-based, luciferase reporter, HEK293, triplicate; shares compounds with COUP-TFII inh; HEK293 NGFI-A luciferase reporter, luminescence; inhibition, % at 8.5 µM; 2,500 compounds, 45% hits; AID 687008, 2013;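 active = mean inhibition over three repeats above a set limit taken from the earlier primary screen, cut at about 38% in these data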;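 note: 100% = cells given the luciferase reporter alone without the COUP-TF2 vector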
Active calls of the source: *; . = no result shown.

SMILES	SMARCA2 act	COUP-TFII inh	GalR3 antagonist	H9c2 protect	Gli-Sufu block	FXN GAA850 act	Gal4-VP16 ctr	NR2F2 inh conf
FC(F)(F)c1ccc2nc(CNc3nc(N4CCOCC4)nc4c3ncn4-c3ccsc3)[nH]c2c1	.	68.8*	.	.	.	.	23.4*	42.5*
COC(=O)CCn1nnc(-c2ccc(C(C)C)cc2)n1	-10.0	86.1*	1.4	-7.3	56.7*	-15.8	83.1*	86.6*
Clc1ccc(-c2noc(CSc3nnc(-c4ccncc4)n3-c3ccccc3)n2)cc1	-5.7	64.8*	-6.0	-13.2	9.4	-0.1	-3.3	12.7
O=C(CCn1nc(-c2ccc(Cl)cc2)c2ccccc2c1=O)NN1CCOCC1	0.5	12.5	-3.0	7.0	7.9	0.1	.	.
CCOC(=O)[C@]12CCCC=C1N(Cc1ccc(Cl)cc1Cl)C(=O)[C@H](CC(=O)NCC13CC4CC(CC(C4)C1)C3)C2	-3.5	24.7	-3.5	.	.	.	.	.
Cc1ccc2nc(NC(=O)CSCC(=O)OCC(=O)c3ccccc3)sc2c1	-15.7	77.2*	-6.5	-5.1	42.8	-12.5	79.1*	59.5*
Cc1csc(NC(=O)C2CC(=O)N(c3ccc(C)c(C)c3)C2)n1 (centres undefined)	-2.6	-1.6	-3.2	-4.0	27.4	2.9	.	.
CCOc1ccc(CN(C)C(=O)CCc2ccc(S(=O)(=O)N3CCCCCC3)cc2)cc1	-2.6	41.4*	-3.8	-10.2	-1.5	-1.2	1.1	19.4
CN1CCc2c(c3ccccc3n2C)C1	0.1	11.6	-2.3	-0.8	5.9	1.0	.	.
COc1ccc(-c2csc(C(C)(O)c3cccc(OC)c3)n2)cc1 (centres undefined)	-5.4	35.7	-3.9	-16.4	.	-0.8	.	.
O=S(=O)(CC1NCc2ccccc21)NC1CCCC1 (centres undefined)	-5.7	5.7	.	.	.	.	.	.
CC(C)(C)c1ccc(CNc2nc(-c3ccccn3)nnc2-c2ccccc2)cc1	.	49.1*	.	.	.	.	9.2	16.2
Cc1nn(-c2nc3ccccc3[nH]2)c(=O)c2ccccc12	-8.7	96.6*	-1.4	-23.1	79.0*	-14.9	68.0*	89.9*
Cn1nc(C(C)(C)C)cc1C(=O)N1CCCCC1c1cc(C(=O)Nc2ccc(F)c(Cl)c2)no1 (centres undefined)	-2.9	41.0*	-7.0	-22.6	.	-2.9	2.8	13.4
CSc1ccccc1NC(=O)CN(C)C(=O)C(C)SCc1nc2sc(C)c(C)c2c(=O)[nH]1 (centres undefined)	-1.8	-5.1	-0.1	33.3	5.0	1.1	.	.
COc1cccc(NS(=O)(=O)c2ccc3c(c2)CCN3C(C)=O)c1	-3.0	36.5	-12.7	-11.8	47.3	-0.8	.	.
Cc1ccc(C(C)C)c(OCC(=O)NN=C2CCCC(=O)C2)c1	-2.9	4.6	-4.8	15.8	0.5	2.5	.	.
Cc1cc(N2CCCC2)ccc1NC(=O)COc1cccc(C(F)(F)F)c1	-4.8	40.0*	-4.3	-18.2	11.9	-3.0	5.6	35.4
CC(=O)c1cccc(Nc2c([N+](=O)[O-])c(=O)oc3ccccc23)c1	-1.6	-25.8	0.0	-1.3	6.4	-0.9	.	.
COC(=O)[C@H]1C[C@@]2(N3CCCCC3)c3ccccc3N[C@H]2N1S(=O)(=O)c1ccc(C)cc1	-4.0	-18.1	.	.	.	.	.	.
Nc1c(C(=O)N/N=C/c2ccc(Cl)cc2)cnn1-c1ccccc1	4.4	16.0	-3.2	3.0	-10.8	3.0	.	.
COc1ccc2c(c1OC)C(=O)N(c1cccc(C)c1)C2	7.2	-60.6	-5.2	-15.5	-73.8	3.6	.	.
CC(Oc1ccc(Br)cc1Cl)C(=O)Nc1ccncc1 (centres undefined)	-5.1	44.7*	-15.2	-15.0	8.4	1.3	5.8	30.3
Cc1cccc(SCC(=O)Nc2ccccc2[N+](=O)[O-])c1	-1.4	9.6	-4.4	-10.0	-15.1	2.8	.	.
Cc1cc2cc(C(c3nnnn3C(C)(C)C)N(Cc3ccco3)CC3CCCO3)c(=O)[nH]c2cc1C (centres undefined)	-4.2	-11.6	-4.7	5.0	3.2	-0.5	.	.
SMILES	SMARCA2 act	COUP-TFII inh	GalR3 antagonist	H9c2 protect	Gli-Sufu block	FXN GAA850 act	Gal4-VP16 ctr	NR2F2 inh conf
c1ccc(CCc2nn3c(-c4ccncc4)nnc3s2)cc1	-2.9	50.5*	-1.1	11.4	-7.7	-7.2	1.0	19.3
COc1ccc(C(C(=O)N(C)C2CCCC2)N(Cc2ccc(F)cc2)C(=O)c2csc3ccc(Cl)cc23)cc1OC (centres undefined)	-5.8	8.9	.	.	.	.	.	.
COc1ccc2nc(N3C(=O)C(O)=C(C(=O)c4ccco4)C3c3ccc(C)o3)sc2c1 (centres undefined)	2.1	-18.4	-5.3	-1.0	0.7	4.8	.	.
CN(C)S(=O)(=O)c1cccc(C(=O)NC2CCCc3ccccc32)c1 (centres undefined)	-1.4	18.6	-5.4	1.8	18.8	-0.3	.	.
O=C1[C@H]2C[C@@]3(n4ccc5ccccc54)c4ccccc4N(S(=O)(=O)c4ccccc4)[C@H]3N2C(=O)CN1Cc1ccccc1	-0.8	-5.0	.	.	.	.	.	.
O=C(NC1CCCCN(Cc2cccc(C(F)(F)F)c2)C1=O)c1cccc(F)c1 (centres undefined)	-4.5	8.1	.	.	.	.	.	.
O=S1(=O)c2ccc(N3CCCC3)cc2Oc2ccccc2CN1Cc1cn(Cc2cccc(C(F)(F)F)c2)nn1	-2.4	8.3	.	.	.	.	.	.
N#Cc1c(NC(=O)CCCC(=O)O)sc2c1CCCCC2	-6.9	46.3*	0.3	0.2	-16.5	-8.5	16.7*	1.2
COC(=O)[C@]12CCCCC=C1N(Cc1ccc(Cl)cc1Cl)C(=O)[C@H](CC(=O)NCc1cccs1)C2	-7.5	0.8	-6.2	.	.	.	.	.
N/C(=N\OC(=O)c1ccc2ccccc2c1)c1ccccn1	-3.0	45.3*	-2.3	-21.4	-2.6	-7.3	-173.7	-63.2
O=C1Nc2ccccc2C1=Nc1ccccc1-c1ccccc1	0.7	-3.5	-4.6	-12.7	-3.8	-0.9	.	.
COC(=O)c1ccccc1NS(C)(=O)=O	-0.2	102.9*	-8.9	-0.3	-1.9	-0.6	-3.0	-5.7
COc1ccc(C(=O)N2CCC(N3CCN(c4ccccc4)CC3)CC2)cc1OC	0.8	-4.4	-5.6	1.2	-12.3	0.8	.	.
COc1cccc(C(C)(O)c2nc(-c3ccc(S(C)(=O)=O)cc3)cs2)c1 (centres undefined)	-3.6	40.4*	-5.7	-5.9	.	-1.7	3.5	4.7
